Compounds without any hit were thinned out: in the full panel of roughly 83,000, 20% have a hit.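 Compound tested at a single concentration for 48 hours in 96-well plates; a percent growth value below 10 was scored as active.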 A number with no mark means an inactive call. Active and inactive are the calls of the source.
What was measured:
Assay in all cases: NCI-60 one-dose screen, 48 h (100 = growth as untreated, 0 = no growth, -100 = all killed)
Settings in all cases: 10 µM unless noted
NCI-H23 lung = test system: NCI-H23 lung
NCI-H322M lung = test system: NCI-H322M lung
HOP-62 NSCLC = test system: HOP-62 NSCLC
NCI-H460 lung = test system: NCI-H460 lung
HOP-92 NSCLC = test system: HOP-92 NSCLC
NCI-H522 lung = test system: NCI-H522 lung
A549/ATCC NSCLC = test system: A549/ATCC NSCLC
786-0 renal = test system: 786-0 renal
COLO 205 colon = test system: COLO 205 colon
DU-145 prostate = test system: DU-145 prostate
K-562 leukemia = test system: K-562 leukemia
MALME-3M melanoma = test system: MALME-3M melanoma
MDA-MB-231 breast = test system: MDA-MB-231 breast
RXF 393 renal = test system: RXF 393 renal
SF-268 CNS = test system: SF-268 CNS
SF-295 CNS = test system: SF-295 CNS
SF-539 CNS = test system: SF-539 CNS
UACC-257 melanoma = test system: UACC-257 melanoma
M14 melanoma = test system: M14 melanoma
HCT-15 colon = test system: HCT-15 colon

SMILES	growth (NCI-H23 lung)	growth (NCI-H322M lung)	growth (HOP-62 NSCLC)	growth (NCI-H460 lung)	growth (HOP-92 NSCLC)	growth (NCI-H522 lung)	growth (A549/ATCC NSCLC)	growth (786-0 renal)	growth (COLO 205 colon)	growth (DU-145 prostate)	growth (K-562 leukemia)	growth (MALME-3M melanoma)	growth (MDA-MB-231 breast)	growth (RXF 393 renal)	growth (SF-268 CNS)	growth (SF-295 CNS)	growth (SF-539 CNS)	growth (UACC-257 melanoma)	growth (M14 melanoma)	growth (HCT-15 colon)
COc1ccc(/C=C2\NC(=O)NC2=O)cc1O	98.1%	109%	108%	98.4%	89.2%	98%	99.1%	97.8%	117%	116%	106%	105%	114%	111%	106%	94.2%	106%	99.4%	89.8%	99%
O=c1oc2ccc(I)cc2c(=O)n1-c1ccc(F)cc1F	6.34% (active)	9.77% (active)	2.25% (active)	6.35% (active)	-29.9% (active)	-7.49% (active)	6.11% (active)	21.3%	104%	15.5%	7.26% (active)	-21% (active)	33.3%	11.1%	9.2% (active)	3.91% (active)	13.7%	-4.46% (active)	21%	15.6%
CN=c1ccc2nc3ccc(N)cc3sc-2c1	13.3%	42%	29%	27.6%	53.5%	10.5%	9.37% (active)	48.8%	1.63% (active)	75.3%	20.7%	-22.9% (active)	7.68% (active)	49.9%	16.1%	-43.1% (active)	12%	-19.3% (active)	9.39% (active)	30.3%
NC(CCc1nc2ccccc2c(=O)[nH]1)C(=O)O (stereo not given)	105%	97.8%	103%	108%	108%	91.7%	105%	101%	115%	120%	96.7%	104%	103%	115%	106%	104%	105%	105%	105%	101%
O=C(NC1CCCCC1)C(c1cccs1)N(CCc1ccccc1)C(=O)c1ccco1 (stereo not given)	86.1%	96.5%	90.6%	103%	75.5%	65.2%	92.2%	91.1%	96.1%	103%	82.8%	-11.2% (active)	98.5%	97.3%	92.6%	84.7%	90.9%	98.6%	93.7%	93.4%
Nc1nonc1-n1nncc1-c1cccnc1	102%	101%	110%	111%	99.8%	112%	94.7%	104%	114%	112%	105%	96.1%	111%	115%	106%	98.2%	102%	112%	104%	101%
CN1C(=O)N(C)C2C1NN=c1s/c(=C\c3ccc(Cl)cc3Cl)c(=O)n12 (stereo not given)	29%	38.3%	54.3%	3.01% (active)	97.6%	17.5%	25.1%	24%	1.82% (active)	5.98% (active)	7.76% (active)	62.4%	30.4%	16.2%	31.6%	17.4%	1.09% (active)	75.8%	7.37% (active)	15.8%
Clc1ccc(Nc2nnc(-c3ccc4c(c3)OCO4)o2)cc1	101%	98.9%	114%	103%	99.8%	80.9%	97.8%	97.9%	107%	98.9%	62.4%	99%	108%	130%	107%	115%	104%	100%	102%	95.8%

— PubChem BioAssay (NCI)
